What all share (test): DAPPL (digital affinity profiling via proximity ligation, sequencing); 10 mM Tris-HCl pH 7.5, 50 mM NaCl, 1 mM DTT, 4% glycerol, room temperature, 30 min; GST-TFs on glutathione beads, 16-mer random dsDNA library, 0.1% formaldehyde crosslink after washing; high values mean tight binding
The target of one test is T1, FLI1 (Homo sapiens, UniProt Q01543 1-452).
T1 sequence: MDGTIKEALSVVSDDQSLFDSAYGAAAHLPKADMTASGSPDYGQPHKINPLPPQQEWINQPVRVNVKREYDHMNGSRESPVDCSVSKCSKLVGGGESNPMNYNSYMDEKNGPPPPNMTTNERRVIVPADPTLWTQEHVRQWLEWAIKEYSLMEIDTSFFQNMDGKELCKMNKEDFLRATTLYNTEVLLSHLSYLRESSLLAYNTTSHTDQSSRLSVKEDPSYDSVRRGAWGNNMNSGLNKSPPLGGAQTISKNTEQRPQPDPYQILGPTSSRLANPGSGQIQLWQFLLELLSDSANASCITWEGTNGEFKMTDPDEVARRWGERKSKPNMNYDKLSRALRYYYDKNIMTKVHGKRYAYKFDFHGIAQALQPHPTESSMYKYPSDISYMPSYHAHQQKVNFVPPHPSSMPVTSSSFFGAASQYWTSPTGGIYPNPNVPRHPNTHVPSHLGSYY
As to conditions: protein: recombinant; tags: N-terminal GST; dsDNA, one strand shown. In outline:
(§1)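 Beads coated with glutathione captured GST-fused human transcription factors that had been expressed in yeast, and the factors were then given DNA barcodes and pooled with a tag-only sample. The pools were incubated with 200 nmole of a random double-stranded 16-mer DNA library in Tris/NaCl/DTT/glycerol buffer for 30 min at room temperature, washed, crosslinked with 0.1% formaldehyde and proximity-ligated with BsaI/T4 ligase at 37 °C for 1 h. PCR amplification and Illumina NextSeq500 sequencing came last. Binding signal is each hexamer's read frequency for a factor divided by its frequency for the tag-only sample.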

In a further test the target is T2, ELK1 (Homo sapiens, UniProt P19419 1-428).
T2 sequence: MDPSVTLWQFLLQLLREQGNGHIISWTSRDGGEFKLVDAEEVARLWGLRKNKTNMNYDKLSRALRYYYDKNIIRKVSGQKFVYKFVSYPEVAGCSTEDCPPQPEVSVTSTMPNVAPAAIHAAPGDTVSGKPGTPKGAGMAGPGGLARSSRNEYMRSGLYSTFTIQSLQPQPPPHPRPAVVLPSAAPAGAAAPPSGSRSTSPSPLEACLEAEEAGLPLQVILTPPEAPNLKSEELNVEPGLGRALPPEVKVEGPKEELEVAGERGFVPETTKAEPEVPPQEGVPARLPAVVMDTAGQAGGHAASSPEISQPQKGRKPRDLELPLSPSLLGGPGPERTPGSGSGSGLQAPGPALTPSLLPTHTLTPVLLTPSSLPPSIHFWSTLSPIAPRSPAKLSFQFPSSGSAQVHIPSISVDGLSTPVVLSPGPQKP
As to conditions: protein: recombinant; tags: N-terminal GST; dsDNA, one strand shown. In outline: as §1

A further test addresses T3, GABPA (Homo sapiens, UniProt Q06546 1-454).
T3 sequence: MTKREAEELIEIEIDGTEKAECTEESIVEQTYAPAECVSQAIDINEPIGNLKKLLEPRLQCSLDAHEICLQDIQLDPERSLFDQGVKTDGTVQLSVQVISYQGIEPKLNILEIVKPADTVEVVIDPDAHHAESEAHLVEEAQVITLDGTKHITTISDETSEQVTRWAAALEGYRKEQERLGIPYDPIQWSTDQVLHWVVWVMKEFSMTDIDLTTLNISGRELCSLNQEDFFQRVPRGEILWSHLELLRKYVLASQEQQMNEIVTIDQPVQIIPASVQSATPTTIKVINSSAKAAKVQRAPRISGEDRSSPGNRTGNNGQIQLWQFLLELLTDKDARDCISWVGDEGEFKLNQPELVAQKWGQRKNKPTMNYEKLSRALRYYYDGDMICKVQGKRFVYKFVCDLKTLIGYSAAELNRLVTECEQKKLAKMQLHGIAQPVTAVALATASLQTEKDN
As to conditions: protein: recombinant; tags: N-terminal GST; dsDNA, one strand shown. In outline:
as §1

The target of another test is T4, ERG (Homo sapiens, UniProt P11308 1-479).
T4 sequence: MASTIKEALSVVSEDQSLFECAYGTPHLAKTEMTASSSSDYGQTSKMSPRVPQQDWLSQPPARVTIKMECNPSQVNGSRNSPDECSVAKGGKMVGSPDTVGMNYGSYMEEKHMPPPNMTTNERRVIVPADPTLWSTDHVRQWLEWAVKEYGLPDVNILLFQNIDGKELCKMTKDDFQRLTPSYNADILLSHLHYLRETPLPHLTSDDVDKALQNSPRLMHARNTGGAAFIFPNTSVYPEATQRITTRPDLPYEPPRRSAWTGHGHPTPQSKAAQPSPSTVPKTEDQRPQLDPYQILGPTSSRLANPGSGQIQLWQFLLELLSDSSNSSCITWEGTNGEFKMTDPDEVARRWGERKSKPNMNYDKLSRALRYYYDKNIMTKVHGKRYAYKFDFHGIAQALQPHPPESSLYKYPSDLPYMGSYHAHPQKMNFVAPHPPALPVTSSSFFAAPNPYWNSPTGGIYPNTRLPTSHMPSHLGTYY
As to conditions: protein: recombinant; tags: N-terminal GST; dsDNA, one strand shown. In outline: as §1

A further test deals with ELF1 (Homo sapiens, UniProt P32519 1-619). As to conditions: protein: recombinant; tags: N-terminal GST; dsDNA, one strand shown. In outline:
as §1

The next test addresses T5, EHF (Homo sapiens, UniProt Q9NZC4 1-300).
T5 sequence: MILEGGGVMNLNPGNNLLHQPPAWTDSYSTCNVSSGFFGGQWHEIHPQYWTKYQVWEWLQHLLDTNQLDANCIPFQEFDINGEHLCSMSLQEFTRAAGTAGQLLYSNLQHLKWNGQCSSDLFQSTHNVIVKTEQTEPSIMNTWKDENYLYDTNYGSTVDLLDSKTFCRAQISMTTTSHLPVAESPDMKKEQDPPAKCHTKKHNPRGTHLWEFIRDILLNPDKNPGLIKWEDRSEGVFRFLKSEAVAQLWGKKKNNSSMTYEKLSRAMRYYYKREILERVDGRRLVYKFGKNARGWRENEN
As to conditions: protein: recombinant; tags: N-terminal GST; dsDNA, one strand shown. The method, boiled down: as §1

Another test deals with SPI1 (Homo sapiens, UniProt P17947 1-270). As to conditions: protein: recombinant; tags: N-terminal GST; dsDNA, one strand shown. The method, boiled down: as §1
The target in a further test is SPIB (Homo sapiens, UniProt Q01892 1-262). As to conditions: protein: recombinant; tags: N-terminal GST; dsDNA, one strand shown. In outline: as §1
SPIB, sequence (Q01892 whole entry): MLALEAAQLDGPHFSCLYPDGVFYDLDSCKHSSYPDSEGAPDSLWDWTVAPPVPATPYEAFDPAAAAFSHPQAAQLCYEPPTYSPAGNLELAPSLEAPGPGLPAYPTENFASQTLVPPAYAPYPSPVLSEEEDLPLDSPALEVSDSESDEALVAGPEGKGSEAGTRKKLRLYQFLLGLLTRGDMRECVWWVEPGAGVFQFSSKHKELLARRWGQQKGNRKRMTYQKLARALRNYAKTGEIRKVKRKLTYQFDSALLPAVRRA
The next test has as its target T6, ELK3 (Homo sapiens, UniProt P41970 1-407).
T6 sequence: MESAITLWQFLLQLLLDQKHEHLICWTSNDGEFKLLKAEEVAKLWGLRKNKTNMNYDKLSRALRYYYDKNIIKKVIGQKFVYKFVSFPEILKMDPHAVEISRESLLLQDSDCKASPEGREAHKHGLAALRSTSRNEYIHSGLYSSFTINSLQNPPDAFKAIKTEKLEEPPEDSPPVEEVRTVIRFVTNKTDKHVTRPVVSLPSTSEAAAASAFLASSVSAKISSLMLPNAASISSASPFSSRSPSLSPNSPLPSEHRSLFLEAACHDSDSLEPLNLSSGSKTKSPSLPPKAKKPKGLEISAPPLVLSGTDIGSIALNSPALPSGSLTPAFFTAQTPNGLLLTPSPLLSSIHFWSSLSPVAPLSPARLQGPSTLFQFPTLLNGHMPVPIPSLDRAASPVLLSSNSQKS
As to conditions: protein: recombinant; tags: N-terminal GST; dsDNA, one strand shown. In outline:
as §1

The next test concerns the target T7, FEV (Homo sapiens, UniProt Q99581 1-238).
T7 sequence: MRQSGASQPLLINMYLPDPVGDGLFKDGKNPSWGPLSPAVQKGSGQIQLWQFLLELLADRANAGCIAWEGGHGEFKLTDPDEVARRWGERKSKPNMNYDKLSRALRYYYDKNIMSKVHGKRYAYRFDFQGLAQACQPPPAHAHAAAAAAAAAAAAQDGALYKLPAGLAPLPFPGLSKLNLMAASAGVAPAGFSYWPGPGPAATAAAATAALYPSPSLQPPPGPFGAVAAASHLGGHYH
As to conditions: protein: recombinant; tags: N-terminal GST; dsDNA, one strand shown. The method, boiled down: as §1

In a further test the target is ETV5 (Homo sapiens, UniProt P41161 1-510). As to conditions: protein: recombinant; tags: N-terminal GST; dsDNA, one strand shown. In outline: as §1
ETV5, sequence (P41161 whole entry): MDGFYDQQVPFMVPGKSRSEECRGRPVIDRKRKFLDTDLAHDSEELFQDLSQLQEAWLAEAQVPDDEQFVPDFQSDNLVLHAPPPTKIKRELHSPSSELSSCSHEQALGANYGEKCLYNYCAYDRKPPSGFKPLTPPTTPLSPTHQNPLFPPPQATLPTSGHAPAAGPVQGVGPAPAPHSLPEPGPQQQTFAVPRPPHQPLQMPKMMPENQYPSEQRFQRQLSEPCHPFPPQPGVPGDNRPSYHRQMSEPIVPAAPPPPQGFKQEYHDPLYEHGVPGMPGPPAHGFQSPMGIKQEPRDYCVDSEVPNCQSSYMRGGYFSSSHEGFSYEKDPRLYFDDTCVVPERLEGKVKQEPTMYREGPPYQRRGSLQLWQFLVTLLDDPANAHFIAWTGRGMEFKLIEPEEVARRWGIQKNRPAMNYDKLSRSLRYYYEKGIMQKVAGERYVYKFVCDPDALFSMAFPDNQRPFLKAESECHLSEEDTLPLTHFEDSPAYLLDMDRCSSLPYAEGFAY
The target in another test is HSF1 (Homo sapiens, UniProt Q00613 1-529). As to conditions: protein: recombinant; tags: N-terminal GST; chain copies: 3; dsDNA, one strand shown. The method, boiled down: as §1
HSF1, sequence (Q00613 whole entry): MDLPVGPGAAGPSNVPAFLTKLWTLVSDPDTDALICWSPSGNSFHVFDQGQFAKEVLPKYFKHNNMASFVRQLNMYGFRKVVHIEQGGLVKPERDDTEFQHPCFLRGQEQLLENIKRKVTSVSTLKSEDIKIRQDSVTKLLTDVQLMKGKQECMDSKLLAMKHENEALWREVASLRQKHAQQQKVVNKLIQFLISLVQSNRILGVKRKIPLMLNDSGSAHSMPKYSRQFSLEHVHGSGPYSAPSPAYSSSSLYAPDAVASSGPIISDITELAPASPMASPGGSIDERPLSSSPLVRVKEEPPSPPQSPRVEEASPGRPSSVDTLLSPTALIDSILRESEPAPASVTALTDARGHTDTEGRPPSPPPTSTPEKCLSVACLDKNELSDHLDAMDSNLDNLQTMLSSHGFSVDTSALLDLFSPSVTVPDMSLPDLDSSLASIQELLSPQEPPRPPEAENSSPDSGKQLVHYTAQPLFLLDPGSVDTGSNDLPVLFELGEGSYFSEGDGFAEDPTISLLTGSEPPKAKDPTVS
Another test has as its target T8, SPIC (Homo sapiens, UniProt Q8N5J4 1-248).
T8 sequence: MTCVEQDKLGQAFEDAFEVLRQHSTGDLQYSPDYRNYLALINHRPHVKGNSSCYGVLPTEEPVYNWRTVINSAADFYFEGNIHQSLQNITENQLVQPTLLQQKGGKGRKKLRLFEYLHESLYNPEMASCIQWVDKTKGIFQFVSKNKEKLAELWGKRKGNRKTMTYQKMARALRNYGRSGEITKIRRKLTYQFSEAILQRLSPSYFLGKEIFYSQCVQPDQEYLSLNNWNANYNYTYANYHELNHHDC
As to conditions: protein: recombinant; tags: N-terminal GST; dsDNA, one strand shown. The method, boiled down:
as §1

Another test deals with ELF4 (Homo sapiens, UniProt Q99607 1-663). As to conditions: protein: recombinant; tags: N-terminal GST; dsDNA, one strand shown. The method, boiled down:
as §1

Another test deals with T9, ETV2 (Homo sapiens, UniProt O00321 1-342).
T9 sequence: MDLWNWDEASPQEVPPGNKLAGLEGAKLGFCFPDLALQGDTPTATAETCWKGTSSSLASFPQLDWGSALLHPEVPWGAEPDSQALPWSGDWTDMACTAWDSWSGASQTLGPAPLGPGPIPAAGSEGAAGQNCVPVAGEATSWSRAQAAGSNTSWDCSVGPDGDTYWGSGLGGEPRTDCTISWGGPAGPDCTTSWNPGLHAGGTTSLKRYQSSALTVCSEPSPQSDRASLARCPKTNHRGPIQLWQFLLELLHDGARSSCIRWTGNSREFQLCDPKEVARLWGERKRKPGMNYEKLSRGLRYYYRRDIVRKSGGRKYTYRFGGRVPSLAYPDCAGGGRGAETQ
As to conditions: protein: recombinant; tags: N-terminal GST; dsDNA, one strand shown. In outline:
as §1

The target of another test is T10, ELF3 (Homo sapiens, UniProt P78545 1-371).
T10 sequence: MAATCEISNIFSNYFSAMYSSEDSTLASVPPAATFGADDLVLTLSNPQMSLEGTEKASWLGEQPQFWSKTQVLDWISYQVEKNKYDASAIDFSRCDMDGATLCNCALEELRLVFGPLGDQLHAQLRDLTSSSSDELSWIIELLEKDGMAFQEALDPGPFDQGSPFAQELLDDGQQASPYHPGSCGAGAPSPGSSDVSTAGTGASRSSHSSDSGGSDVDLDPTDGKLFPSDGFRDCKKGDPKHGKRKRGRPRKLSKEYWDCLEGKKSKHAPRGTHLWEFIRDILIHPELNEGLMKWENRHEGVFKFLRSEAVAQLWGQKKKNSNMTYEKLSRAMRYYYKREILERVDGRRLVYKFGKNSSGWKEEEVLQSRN
As to conditions: protein: recombinant; tags: N-terminal GST; dsDNA, one strand shown. In outline: as §1

The target of another test is CRX (Homo sapiens, UniProt O43186 1-299). As to conditions: protein: recombinant; tags: N-terminal GST; dsDNA, one strand shown. In outline: as §1
CRX, sequence (O43186 whole entry): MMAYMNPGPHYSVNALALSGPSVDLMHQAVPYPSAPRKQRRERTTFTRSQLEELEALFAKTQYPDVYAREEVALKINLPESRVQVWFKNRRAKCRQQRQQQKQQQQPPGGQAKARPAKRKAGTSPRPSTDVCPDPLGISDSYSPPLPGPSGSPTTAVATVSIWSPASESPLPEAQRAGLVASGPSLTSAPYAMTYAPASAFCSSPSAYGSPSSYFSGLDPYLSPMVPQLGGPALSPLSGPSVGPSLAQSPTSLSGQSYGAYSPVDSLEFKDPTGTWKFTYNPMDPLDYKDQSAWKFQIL
For a further test, the target named is ETV1 (Homo sapiens, UniProt P50549 1-477). As to conditions: protein: recombinant; tags: N-terminal GST; dsDNA, one strand shown. The method, boiled down: as §1
ETV1, sequence (P50549 whole entry): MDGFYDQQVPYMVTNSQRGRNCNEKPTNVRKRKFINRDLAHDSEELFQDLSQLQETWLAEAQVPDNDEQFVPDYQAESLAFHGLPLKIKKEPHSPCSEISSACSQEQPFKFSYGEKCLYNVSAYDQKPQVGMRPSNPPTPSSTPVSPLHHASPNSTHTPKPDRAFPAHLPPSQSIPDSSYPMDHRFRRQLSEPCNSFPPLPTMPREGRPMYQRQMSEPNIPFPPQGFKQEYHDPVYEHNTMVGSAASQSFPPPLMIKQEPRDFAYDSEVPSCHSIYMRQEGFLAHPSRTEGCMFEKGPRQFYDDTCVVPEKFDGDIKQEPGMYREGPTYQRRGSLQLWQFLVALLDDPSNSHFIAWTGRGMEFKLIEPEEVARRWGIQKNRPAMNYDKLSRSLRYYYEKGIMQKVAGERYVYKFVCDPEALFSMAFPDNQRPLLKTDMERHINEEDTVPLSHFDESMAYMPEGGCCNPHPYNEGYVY

These results are taken from PMC7862700, “An all-to-all approach to the identification of sequence-specific readers for epigenetic DNA modifications on cytosine”.

ELF4, sequence (Q99607 whole entry): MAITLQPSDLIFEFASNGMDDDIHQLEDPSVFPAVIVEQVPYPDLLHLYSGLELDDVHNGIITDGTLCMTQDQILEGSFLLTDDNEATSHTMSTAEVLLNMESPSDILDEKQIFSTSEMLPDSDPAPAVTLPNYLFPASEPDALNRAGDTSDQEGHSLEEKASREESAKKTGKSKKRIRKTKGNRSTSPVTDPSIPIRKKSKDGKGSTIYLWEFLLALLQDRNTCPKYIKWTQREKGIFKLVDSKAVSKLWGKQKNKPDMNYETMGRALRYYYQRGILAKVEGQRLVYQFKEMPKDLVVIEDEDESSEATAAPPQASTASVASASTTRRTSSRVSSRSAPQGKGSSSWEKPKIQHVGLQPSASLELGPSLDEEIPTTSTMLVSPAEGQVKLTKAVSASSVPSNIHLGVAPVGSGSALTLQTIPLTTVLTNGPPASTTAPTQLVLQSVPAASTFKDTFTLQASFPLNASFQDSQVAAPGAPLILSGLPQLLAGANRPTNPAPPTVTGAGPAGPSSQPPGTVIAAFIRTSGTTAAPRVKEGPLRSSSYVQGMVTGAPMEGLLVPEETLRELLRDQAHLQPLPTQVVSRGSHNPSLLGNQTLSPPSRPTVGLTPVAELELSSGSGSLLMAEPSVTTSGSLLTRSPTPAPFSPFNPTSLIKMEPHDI
ELF1, sequence (P32519 whole entry): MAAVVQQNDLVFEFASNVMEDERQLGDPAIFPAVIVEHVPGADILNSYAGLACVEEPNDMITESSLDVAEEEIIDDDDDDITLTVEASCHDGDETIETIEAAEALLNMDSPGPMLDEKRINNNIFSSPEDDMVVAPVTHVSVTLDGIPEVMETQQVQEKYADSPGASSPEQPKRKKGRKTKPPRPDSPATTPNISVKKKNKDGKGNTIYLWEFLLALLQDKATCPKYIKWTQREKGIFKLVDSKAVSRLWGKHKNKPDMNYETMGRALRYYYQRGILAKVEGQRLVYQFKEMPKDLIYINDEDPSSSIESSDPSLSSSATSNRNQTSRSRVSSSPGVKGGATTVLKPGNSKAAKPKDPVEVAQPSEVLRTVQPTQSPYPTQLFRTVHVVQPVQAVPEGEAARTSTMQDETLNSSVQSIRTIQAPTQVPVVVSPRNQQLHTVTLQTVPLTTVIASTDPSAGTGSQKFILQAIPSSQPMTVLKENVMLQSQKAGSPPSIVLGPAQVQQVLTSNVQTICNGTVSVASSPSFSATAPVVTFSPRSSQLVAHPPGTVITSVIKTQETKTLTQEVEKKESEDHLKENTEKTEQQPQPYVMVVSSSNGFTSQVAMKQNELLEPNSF

Take TGATTC: the binding signal was 1.12 fold enrichment (6-mer frequency, TF over GST control) in the test with FLI1; 1.09 fold enrichment (6-mer frequency, TF over GST control) with ELK1; 1.1 fold enrichment (6-mer frequency, TF over GST control) with GABPA; 1.08 fold enrichment (6-mer frequency, TF over GST control) with ERG; 1.1 fold enrichment (6-mer frequency, TF over GST control) in the test with ELF1; 1.12 fold enrichment (6-mer frequency, TF over GST control) with EHF. The binding signal with SPI1 is 1.06 fold enrichment (6-mer frequency, TF over GST control); with SPIB it was 1.17 fold enrichment (6-mer frequency, TF over GST control); in the test with ELK3, 1.02 fold enrichment (6-mer frequency, TF over GST control); with FEV, 1.03 fold enrichment (6-mer frequency, TF over GST control); in the test with ETV5 it was 1.1 fold enrichment (6-mer frequency, TF over GST control); in the test with HSF1 it was 1.18 fold enrichment (6-mer frequency, TF over GST control). Besides, the binding signal was 1.11 fold enrichment (6-mer frequency, TF over GST control) in the test with SPIC; 1.07 fold enrichment (6-mer frequency, TF over GST control) in the test with ELF4; 1.03 fold enrichment (6-mer frequency, TF over GST control) with ETV2; 1.12 fold enrichment (6-mer frequency, TF over GST control) with ELF3; 1.12 fold enrichment (6-mer frequency, TF over GST control) with CRX; 1.18 fold enrichment (6-mer frequency, TF over GST control) with ETV1.
